In ChEMBL document CHEMBL3988442, “University of Dundee, Small-Polar-MMV Screening Library” (2021):
Screen size: about 48,000 compounds; about 13,000 (27%) showed an effect of 50% or more. The list shows a part of the results.

Tested on: Wolbachia pipientis
Experiment: Anti-Wolbachia Cell-Based Screen
Type: functional
Design: scale not given: in the data most compounds retested in dose-response had high values
Conditions: 5 µM

Row | Structure (SMILES) | Percent Effect [%]
1 | CC(C)(C)CC(=O)N1CCCC2(CC(C(=O)Nc3ccccc3)=NO2)C1 (centres undefined) | 98.19
2 | CC1(C)[C@H]2CC=C(CN3CCCn4nc(CCC(=O)O)cc4C3)[C@@H]1C2 | 1.513
3 | CCC(C)(NCC(=O)N(c1ccccc1)C(C)C)c1nc(C)cs1 (centres undefined) | -6.604
4 | CN(CCn1ccc2ccccc21)C(=O)Cc1nnn[nH]1 | -2.882
5 | CCc1nnc(CN2CCN(C(=O)c3ccccn3)CC2)o1 | -6.012
6 | COCCN(Cc1ccc(F)cc1Cl)C(=O)c1csnn1 | 2.289
7 | CC(C(=O)NCCOc1ccc2c(c1)OCO2)n1cncn1 (centres undefined) | 5.572
8 | Cc1cc(C(=O)N2C[C@H](C(C)C)[C@@H](N(C)C)C2)cs1 | 81.51
9 | Cc1nc(CNc2ccc(C(=O)NCc3ccco3)cc2C)no1 | -9.034
10 | CCO[C@H]1CO[C@@]2(CCCN(Cc3scnc3C)C2)C1.O=C(O)C(F)(F)F | 114.2
11 | Cc1csc(C(C)(C)NCCNS(C)(=O)=O)n1 | -2.878
12 | CC(C)Nc1nc(N2CCCC2)nc2c1CN(c1ncc(F)cn1)CC2 | 118.9
13 | Cc1nsc(NCc2ccc(CS(=O)(=O)NC(C)C)cc2)n1 | -12.57
14 | CCC(NC(=O)CCNC(=O)c1ccccc1F)c1cc(C)ccn1 (centres undefined) | -12.53
15 | Cc1cnc(C(=O)N2CCc3c(nc(-c4ccncc4)[nH]c3=O)C2)cn1 | -3.986
16 | CSc1ccccc1CN1CCn2nc(CNC(C)=O)cc2C1 | -10.31
17 | CC(C)N1CCCn2c(nc(CNC(=O)c3nccn3C)cc2=O)C1.O=C(O)C(F)(F)F.O=C(O)C(F)(F)F | -1.312
18 | Cc1nc(C)n(CC2CCCN2CCCc2ccccc2)n1 (centres undefined) | -4.599
19 | CCc1ccc(C(=O)NC2CCN(c3cnn(C)c3)C2=O)o1 (centres undefined) | 0.5002
20 | O=C(NCCNc1ccc(C(F)(F)F)cn1)c1cc(Cl)ccc1F | 114.8
21 | CCN(CC)C(=O)CCCNC(=O)Cc1nc(-c2ccco2)oc1C | -23.46
22 | CCS(=O)(=O)N(C)C1CCN(C(=O)c2cc(C)cc(C)c2)CC1 | 4.174
23 | CNC(=O)[C@@H]1C[C@@H](NC(=O)Cc2nonc2C)CN1Cc1sccc1C | 27.67

Row | Structure (SMILES) | Percent Effect [%]
24 | Nc1ncccc1C(=O)NCc1cccc(Br)c1 | 158
25 | CC(C(=O)NCC(C)(C)c1ccc2c(c1)OCCO2)n1cncn1 (centres undefined) | 97.81
26 | Cc1csc(-c2cccc(NC(=O)N3CCOCC3)c2)n1 | -7.869
27 | CS(=O)(=O)c1ccc(C(O)CN2CCC(c3ccn[nH]3)CC2)cc1 (centres undefined) | -3.645
28 | CCS(=O)(=O)N1CC[C@H]2[C@H]1CC(=O)N2Cc1csc(C)n1 | 96.63
29 | CC(C)[C@@H]1CN(C(=O)NCc2ccco2)C[C@H]1N(C)C | -15.37
30 | COc1ccc2c(c1)C1(CCN(Cc3cccnc3)CC1)N(C)CC2.O=C(O)C(F)(F)F.O=C(O)C(F)(F)F.O=C(O)C(F)(F)F | 47.52
31 | CCC(C)C(=O)NCCCn1nc(C)cc1C (centres undefined) | 119.6
32 | Cc1ccc(O)c(C(=O)N2CCCC2CC(=O)c2cnn(C)c2)c1 (centres undefined) | -14.12
33 | CCOc1ccc(Cl)c(C(=O)NC(C(N)=O)c2ccccc2)n1 (centres undefined) | -8.916
34 | COC(=O)CCCn1ccnc1-c1ccc(OC)c(F)c1F | -8.612
35 | Cc1cc(CC2COc3ccccc3C2)cnc1N (centres undefined) | -19.29
36 | NC(=O)C1CCN(c2nc3nccc(-c4ccccc4)c3c(=O)[nH]2)CC1 | -1.836
37 | Cc1ncc(CNC(=O)CCc2cccc(F)c2)c(C2CCCN2C)n1 (centres undefined) | 2.906
38 | CCC(Nc1ccc(CCN2CCOCC2)cc1)C(N)=O (centres undefined) | 92.12
39 | NC(=O)CN1CCN(S(=O)(=O)N2CCCC2c2ccco2)CC1 (centres undefined) | -1.711
40 | COc1ccc2nc(CCNC(=O)c3cc(CC(C)C)no3)[nH]c2c1 | 0.008091
41 | Cc1nc(CN2CCC(CNC(=O)Nc3ccccc3)CC2)oc1C | -9.889
42 | O=C(CCCOc1ccc(F)cc1F)N1CCCC(n2cccn2)C1 (centres undefined) | 132.9
43 | O=C(Nc1nncs1)N1CCCN(C2CCCC2)CC1 | -1.803
44 | COCC(O)CN1CCC(=O)N(CC=C(C)C)Cc2ccccc21 (centres undefined) | 122.6
45 | Cc1ccsc1C(=O)N1CCc2ncc(Cn3cccn3)n2CC1 | -18.82
46 | Cc1cc(C)c(CNC(=O)N2CCC(N3CCCC3)CC2)c(=O)[nH]1 | 3.168

Row | Structure (SMILES) | Percent Effect [%]
47 | O=C(NCc1ccccn1)[C@H]1COC[C@H]2CN(c3ncccn3)C[C@H]21.O=C(O)C(F)(F)F.O=C(O)C(F)(F)F | 6.701
48 | CNC(=O)[C@@H](c1ccccc1)N1CCC[C@H]1C(=O)NCc1ccccn1.Cl.Cl | -0.04544
49 | CCn1ccc(-c2cc(NCCCOc3ccccc3C)nc(C)n2)n1 | 161.9
50 | Cc1ccc(CN(C)C(=O)CN2CCCC2c2cnn(C)c2)o1 (centres undefined) | -1.976
51 | Cc1ccc(-c2nc(CC(=O)NCC3CCOC3)cs2)o1 (centres undefined) | 7.713
52 | CCN(C1CCN(C(=O)c2cccc(Cl)c2)CC1)S(C)(=O)=O | 6.766
53 | Cc1cc(N(C)C)nc(N2CCN(C(C)c3nc(C)no3)CC2)n1 (centres undefined) | 5.095
54 | CN(C)CC1CN(C(=O)Cc2ccccc2)Cc2nccn2C1.O=C(O)C(F)(F)F (centres undefined) | 102.6
55 | Cc1nc(O)cc(C2CCCN(C(=O)CN(C)c3ccccc3)C2)n1 (centres undefined) | 1.624
56 | NC(=O)NCC(=O)N1C[C@H]2CC[C@@H]1CN(C1Cc3ccccc3C1)C2 | -1.297
57 | NC(=O)CC1CCCCN1C(=O)c1cccc(C(F)(F)F)c1 (centres undefined) | 118.1
58 | Cl.c1ncc(-c2ccc(C3CNCCO3)nc2)cn1 (centres undefined) | 106.1
59 | O=C(COc1ccccc1)NCC1CCN(Cc2ccsc2)CC1 | 115.8
60 | COCc1c(C(=O)O)nnn1Cc1cccc(C(F)(F)F)c1 | 8.575
61 | CC(C)OCCCN1CCCC(c2nc3ccccc3n2C(C)C)C1 (centres undefined) | -14.63
62 | Cc1nc(C)c(C)c(N2CCC3(CCOC3)C2)n1 (centres undefined) | 0.7248
63 | COCCCn1ccc(NC(=O)NCCc2cccnc2)n1 | -2.122
64 | O=C1COC2(COCCN(c3cnccn3)C2)CN1c1cccc(F)c1 (centres undefined) | -3.492
65 | COC(=O)c1ccc2ccn(CC3COCCO3)c(=O)c2c1 (centres undefined) | -29.12
66 | Cc1ccc(CN(C)C(=O)CNC(=O)N2CCc3ccccc3C2)o1 | 79.51
67 | Cc1noc([C@@]23CCO[C@@H]2CCN(C(=O)CCC(C)C)C3)n1 | 4.63
68 | CCC[C@H]1CN(Cc2cncn2C)C[C@@H]1NC(=O)C1(COC)CCC1 | -8.158
69 | CCOC(C)C(=O)N(C)C1CCN(c2ccc(OC)cc2)CC1 (centres undefined) | -2.729
